# Screening results as filed in PubChem BioAssay.
# Only a selection was taken, and hits are over-represented in it overall.
# IDE exosite FP = exo-site inhibitors of human insulin-degrading enzyme; AID 1259349; 6.3% of 17,000 active; z-score at 20 µM; purified IDE, FL-6b probe fluorescence polarization; hits give low values; P14735;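 active = z-score of -3 or lower, meaning strong loss of probe binding signal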;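 note: His-tagged human IDE residues 42-1019 made in E. coli with 30 nM FL-6b probe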
# An asterisk follows results filed as active; ! = not confirmed by another sample.
SMILES,IDE exosite FP
COc1ccc(C#Cc2cccc(-c3nc(C(=O)Nc4ccc(-c5ccccc5)cc4)cc4c3[C@@H](CCO)N(S(=O)C(C)(C)C)C4)c2)cc1OC (some centres not stated),-0.52
CCC(=O)N1CC(=O)N2[C@H](C1)[C@H](c1ccc(C#CCC(C)C)cc1)[C@@H]2CO,0.75
C/C=C/c1ccc([C@@H]2[C@@H](CO)N3C(=O)CN(Cc4ccccc4)C[C@H]23)cc1,1.9
COc1cccc(C#Cc2ccc([C@H]3[C@H](CO)N4C(=O)CN(C(=O)Cc5cccnc5)C[C@@H]34)cc2)c1,-4.1*
Cc1ccc(S(=O)(=O)NCC[C@@H]2CC[C@@H](NC(=O)c3cccnc3)[C@H](CO)O2)cc1,1.8
COc1cccc(-c2ccccc2[C@H]2[C@@H](CO)N(C(=O)Cc3ccccc3)[C@H]2C#N)c1,0.95
C[C@@H]1CN([C@@H](C)CO)C(=O)c2cc(NC(=O)Nc3ccccc3)ccc2O[C@@H](C)CCCCO[C@@H]1CN(C)C(=O)Nc1ccccc1,0.66
O=C(NC1CCCC1)N[C@H]1C=C[C@H](CC(=O)N2CCOCC2)O[C@H]1CO,0.42
COCCNC(=O)C[C@@H]1CC[C@H]2[C@@H](COC[C@H](O)CN2C(=O)c2cc(Cl)cc(Cl)c2)O1,0.27
O=C(CC1CC1)N1CC(=O)N2[C@H](CO)[C@@H](c3ccc(C#Cc4cccc(F)c4)cc3)[C@@H]2C1,-2.1
c1ccc(CN2[C@@H]3CNC[C@H]2C3c2ccc(-c3cccnc3)cc2)nc1 (some centres not stated),1.7
CCCC#Cc1ccc([C@@H]2[C@H](CO)N3CCCCN(C(=O)NC4CCCC4)C[C@@H]23)cc1,-5.2*
COc1ccc(NC(=O)N2CCC3(CC2)CN(C(=O)c2cccnc2)[C@H](CO)c2[nH]c4cc(OC)ccc4c23)cc1,-1.2
Cc1ccc(-c2ccc([C@@H]3[C@H](CO)N4CCCCN(Cc5ccccn5)C[C@@H]34)cc2)cc1,-0.86
CN(C)CC(=O)N1[C@@H](C#N)[C@@H](c2ccccc2-c2ccc(C(=O)N(C)C)cc2)[C@@H]1CO,-1.2
N#C[C@@H]1[C@H](c2ccc(C#Cc3ccc(F)cc3)cc2)[C@@H](CO)N1C(=O)C1CC1,4.9
CCC(=O)N1CC(=O)N2[C@@H](CO)[C@@H](c3ccc(C#CCc4ccccc4)cc3)[C@@H]2C1,-7.4*
N#C[C@H]1[C@@H](c2ccc(-c3ccccc3F)cc2)[C@H](CO)N1C(=O)Cc1ccccc1,0.56
O=C(c1cccc(F)c1)N1CCCCN2[C@H](C1)[C@H](c1ccc(-c3cccnc3)cc1)[C@@H]2CO,1.1
COc1ccc(C#Cc2ccc([C@H]3[C@@H](CO)N4CCCCN(S(=O)(=O)c5cn(C)cn5)C[C@@H]34)cc2)cc1,0.19
N#C[C@H]1[C@@H](c2ccc(C#Cc3ccccc3F)cc2)[C@@H](CO)N1C(=O)C1CC1,-3.4*
O=C(NC1CCCC1)N1CCCCN2[C@H](CO)[C@H](c3ccc(-c4ccncc4)cc3)[C@@H]2C1,4.7
O=C(Cc1ccccc1)N1CC(=O)N2[C@H](CO)[C@@H](c3ccc(C#CCc4ccccc4)cc3)[C@H]2C1,2.1
O=C(CC1CC1)N1CC(=O)N2[C@H](CO)[C@H](c3ccc(C#Cc4cccc(F)c4)cc3)[C@@H]2C1,-3.2*
CN(C)C(=O)[C@H]1[C@H](CO)[C@H]2Cn3c(ccc(/C=C/c4ccccc4)c3=O)[C@H]2N1C(=O)c1cccnc1,0.78
SMILES,IDE exosite FP
CO[C@H]1CN(C)C(=O)c2cc(NS(=O)(=O)c3cccc(Cl)c3)ccc2OC[C@H](C)NC[C@H]1C,-0.89
N#Cc1cccc(-c2ccc(C3[C@H]4CNC[C@@H]3N4C(=O)Nc3cccc(F)c3)cc2)c1 (some centres not stated),0.34
O=C(C[C@@H]1C[C@@H]2c3cc(NS(=O)(=O)c4ccc(F)cc4)ccc3O[C@@H]2[C@H](CO)O1)NCCN1CCCCC1,1.7
O=C1CN(S(=O)(=O)Cc2ccccc2)C[C@H]2[C@@H](c3ccc(C#CC4CC4)cc3)[C@H](CO)N12,0.85
O=C(C1CCCCC1)N1CC(=O)N2[C@H](CO)[C@@H](c3ccc(-c4cccnc4)cc3)[C@H]2C1,-0.58
COc1ccccc1-c1ccc([C@H]2[C@H](CO)N[C@@H]2C#N)cc1,-4.2*
COc1ccccc1C#Cc1ccc([C@@H]2[C@H]3CN(CCC(F)(F)F)CCCCN3[C@H]2CO)cc1,-7.8*
COc1ccccc1-c1ccc([C@@H]2[C@H](C#N)N(C(=O)C3CC3)[C@H]2CO)cc1,-5.9*
COc1ccc(NC(=O)N2CCCCN3[C@H](CO)[C@@H](c4ccc(-c5ccccc5C)cc4)[C@@H]3C2)cc1,0.55
O=C(C1CCOCC1)N1C[C@@H]2N[C@H](C1)C2c1ccc(/C=C/c2ccccc2)cc1 (some centres not stated),-7.6*!
C/C=C/c1ccc([C@@H]2[C@@H](CO)N(C(C)=O)[C@H]2CN(CCC)C(C)=O)cc1,4.8
C[C@H]1CN([C@@H](C)CO)C(=O)CCCn2nncc2CO[C@@H]1CN(C)C(=O)CCC(F)(F)F,-0.45
COc1cccc(-c2ccc([C@@H]3[C@H]4CN(C(=O)C5CC5)CC(=O)N4[C@H]3CO)cc2)c1,-11*
N#C[C@@H]1[C@@H](c2ccc(-c3cccnc3)cc2)[C@H](CO)N1C(=O)C1CCC1,1.9
O=C(C1CCOCC1)N1CC(=O)N2[C@H](CO)[C@@H](c3ccc(/C=C/c4ccccc4)cc3)[C@H]2C1,-2.1
Cc1ccc(OC(=O)N(C)C[C@@H]2OCc3ccccc3-c3ccccc3C(=O)N([C@@H](C)CO)C[C@@H]2C)cc1,0.021
O=S(=O)(Cc1ccccc1)N1CCCCN2[C@H](CO)[C@@H](c3ccc(-c4ccccc4)cc3)[C@@H]2C1,0.82
N#C[C@H]1[C@H](c2ccccc2-c2cccc(F)c2)[C@@H](CO)N1C(=O)C1CC1,-0.28
Cc1cccc(S(=O)(=O)N2CCCCN3[C@H](C2)[C@@H](c2ccc(C#C[C@@H](C)O)cc2)[C@@H]3CO)c1,0.33
C[C@H]1CC(=O)NCC/C=C\C[C@H](c2cccc(Cl)c2)NC1=O,-1
O=C(CN1CCOCC1)N1CCCCN2[C@@H](CO)[C@H](c3ccc(Br)cc3)[C@@H]2C1,-0.96
O=C(Nc1ccccc1F)N1CCCCN2[C@@H](CO)[C@@H](c3ccc(/C=C/c4ccccc4)cc3)[C@@H]2C1,-1.2
O=C(NC1CCCCC1)N1CC(=O)N2[C@H](C1)[C@H](c1ccc(/C=C/c3ccccc3)cc1)[C@@H]2CO,-3.9*
Cc1ccc(-c2ccc([C@H]3[C@H]4CN(C(=O)Cc5ccccn5)CC(=O)N4[C@H]3CO)cc2)cc1,-2.1
O=C(NC1CCCC1)N1CCCCN2[C@@H](CO)[C@@H](c3ccc(-c4ccncc4)cc3)[C@@H]2C1,4.8
SMILES,IDE exosite FP
O=C(c1cccc(F)c1)N1CC(=O)N2[C@@H](CO)[C@@H](c3ccc(C#Cc4ccc(F)cc4)cc3)[C@@H]2C1,-0.9
Cc1ccc(S(=O)(=O)N(C)C[C@H]2OCCCC[C@@H](C)Oc3ccc(NC(=O)c4ccncc4)cc3C(=O)N([C@H](C)CO)C[C@@H]2C)cc1,-0.41
CC(=O)NC[C@H]1[C@@H](c2ccc(-c3ccccc3F)cc2)[C@@H](CO)N1C(C)=O,-1.6
COCC#Cc1ccc([C@H]2[C@H](CO)N3C(=O)CN(C(=O)Nc4cc(F)ccc4F)C[C@@H]23)cc1,-0.88
COCC(=O)N1CC(=O)N2[C@H](CO)[C@H](c3ccc(-c4ccccc4F)cc3)[C@@H]2C1,-2.3
C/C=C/c1ccc([C@H]2[C@@H](CO)N3CCCCN(C(=O)C4CCCC4)C[C@@H]23)cc1,0.34
COCC(=O)N(C[C@@H]1[C@@H](c2ccccc2)[C@@H](CO)N1C(=O)NC(C)C)C(C)C,-0.46
COc1ccc(C#Cc2ccc([C@@H]3[C@@H](CO)N4CCCCN(S(=O)(=O)c5ccccc5)C[C@H]34)cc2)cc1,5.6
